Reference: ChEMBL document CHEMBL3988442, “University of Dundee, Small-Polar-MMV Screening Library” (2021)

How the values were obtained:
[1] = target: T1, Aspartate--tRNA(Asp/Asn) ligase (Mycobacterium tuberculosis (strain ATCC 25618 / H37Rv)) (UniProt P9WFW3); assay: Assay for Asp RNA synthetase-1 from Mycobacterium tuberculosis; format: functional; parameters: scale not given: direction of the effect not stated beside the values; conditions: 30 µM; also: in the data most compounds retested in dose-response had high values
T1 sequence (whole entry): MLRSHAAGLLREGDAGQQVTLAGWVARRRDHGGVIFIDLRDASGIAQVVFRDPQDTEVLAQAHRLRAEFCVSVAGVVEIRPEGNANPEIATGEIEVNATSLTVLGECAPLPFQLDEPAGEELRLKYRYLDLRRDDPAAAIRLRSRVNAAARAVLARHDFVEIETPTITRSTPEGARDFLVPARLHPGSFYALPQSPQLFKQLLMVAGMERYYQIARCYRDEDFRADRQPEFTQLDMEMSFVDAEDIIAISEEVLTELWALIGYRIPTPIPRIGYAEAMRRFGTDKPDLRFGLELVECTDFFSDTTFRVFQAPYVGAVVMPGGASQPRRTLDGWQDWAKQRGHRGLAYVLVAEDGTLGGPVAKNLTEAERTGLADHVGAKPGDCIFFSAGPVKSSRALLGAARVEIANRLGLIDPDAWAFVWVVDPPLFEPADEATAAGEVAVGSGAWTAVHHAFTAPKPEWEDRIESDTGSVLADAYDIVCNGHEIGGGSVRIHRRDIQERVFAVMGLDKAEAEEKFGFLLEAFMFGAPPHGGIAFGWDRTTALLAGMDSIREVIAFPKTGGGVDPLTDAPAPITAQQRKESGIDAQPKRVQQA

[2] = target: Shiga toxin 2 (Escherichia coli O157:H7) (UniProt P09385+P09386); assay: E. coli 0.157:H7 Shiga Toxin SOP - stx2 screening assay; format: functional; parameters: scale not given: direction of the effect not stated beside the values; conditions: 30 µM

| Structure (SMILES) | Percent Effect [1] [%] | Percent Effect [2] [%] |
| --- | --- | --- |
| CN(C)C(CNC(=O)NCCc1cccc(O)c1)c1ccco1 (stereo not drawn) | 2.5 | -5.55 |
| NC(=O)c1cc(C2CCCN(CCCOc3ccccc3)C2)n[nH]1 (stereo not drawn) | -1.57 | -26 |
| CC(CNC(=O)Nc1cn[nH]c1)N1CCOCC1 (stereo not drawn) | 1.82 | 26.9 |
| Cc1cc(NC(=O)CCN2CCCC2Cn2cncn2)no1 (stereo not drawn) | -2.02 | -32.1 |
| O=C(NCc1ccc(-c2ccn[nH]2)cc1)N1CCC(N2CCCC2)C1 (stereo not drawn) | -3.65 | 9.65 |
| CCNC(=O)c1ccoc1CN1c2ccccc2CC1C (stereo not drawn) | 2.94 | -19.2 |
| Cc1cc(CN2CCN(C(=O)c3sccc3C3CC3)CC2)on1 | 0.922 | 27 |
| CC(C)(C)C(=O)NCCC(=O)NC(C)(C)c1ccc2c(c1)OCCO2 | 1.41 | -2.07 |
| CC(C)c1nc(C2CCCN2CC(=O)Nc2nncs2)no1 (stereo not drawn) | -6.57 | 9.9 |
| c1cc(CN2CCCC(c3noc(C4CC4)n3)C2)no1 (stereo not drawn) | -0.285 | 4.12 |
| CN1CCCC[C@@H]2[C@H]1[C@@H](c1ccccc1)CCN2C(=O)c1ccccc1 | -4.21 | -4.17 |
| Cc1nn(C)c(C)c1C1CCCN1CC(=O)Nc1ccncc1 (stereo not drawn) | 1.52 | 11.1 |
| c1cnn(CC2CCCN2Cc2nc(-c3ccoc3)no2)c1 (stereo not drawn) | 0.0441 | -0.74 |
| COc1cccc(CCC(=O)N2CCCC(n3cc(C)cn3)C2)c1 (stereo not drawn) | -3.33 | 10.7 |
| CC(C)(C(=O)NCC(N)=O)c1ccccc1F | -1.56 | -19.3 |
| COC[C@@]12CC[C@@H](N3CCOCC3)C[C@H]1CCN(c1ncccc1Cl)C2 | -2.31 | 23 |
| O=C(CN1CCCC(O)C1)NC(=O)NCc1cccs1 (stereo not drawn) | -0.0898 | -13.2 |
| COc1cccc(OCCNC(=O)CN2CCN(C)CC2C)c1 (stereo not drawn) | -3.03 | -14.9 |
| COCCn1ccc(=O)c(OCC(=O)Nc2ccccc2)c1C | -0.61 | -38 |
